The values below come from PubChem BioAssay (EPA / NIEHS).

The source made the active and inactive calls. Rule for the calls: active = hit-call score of the fitted dose curve at least 0.9, where 1 is the maximum; inactive = score below 0.9.

Read-out in the test: Interleukin-8 (IL8), CXCL8 (gene 3576)
In words: BSK_hDFCGF_IL8: BioMAP Diversity Plus: hDFCGF Assay for Interleukin-8 (IL8) Biomarker Activity (AID 2283058). Particulars: primary human foreskin fibroblasts; actives raise or lower the signal. Here is the method: BSK_hDFCGF is a cell-based, multiplexed-readout assay that uses foreskin fibroblast, a human skin primary cell, with measurements taken at 24 hours after chemical dosing in a 96-well plate.BSK_hDFCGF_IL8 is an assay component measured in the BSK_hDFCGF assay. It measures IL-8 antibody related to regulation of gene expression using ELISA technology.Data from the assay component BSK_hDFCGF_IL8 was analyzed into 1 assay endpoint. This assay endpoint, BSK_hDFCGF_IL8, was analyzed with bidirectional fitting relative to DMSO as the negative control and baseline of activity. Using a type of binding reporter, gain or loss-of-signal activity can be used to understand changes in the signaling as they relate to the gene CXCL8. Furthermore, this assay endpoint can be referred to as a primary readout, because this assay has produced multiple assay endpoints where this one serves a signaling function. To generalize the intended target to other relatable targets, this assay endpoint is annotated to the cytokine intended target family, where the subfamily is interleukins.
The levels of cell surface (or secreted, indicated by the prefix "s") biomarker endpoints were measured by ELISA. Overt cytotoxicity to cells in confluent adherent cultures (all systems other than the BT system) was assessed by measuring total protein levels using sulforhodamine B (SRB) staining in parallel cultures at the time of biomarker measurements, indicated as SRB endpoints. For proliferation assays for adherent cell types, individual cell types are cultured at sub-confluence and relative cell numbers quantified by SRB staining at time points optimized for each system (48 h: 3C and CASM3C systems; 72 h: BT and HDF3CGF systems; 96 h: SAg system). SRB was performed by staining cells with 0.1% SRB after fixation with 10% TCA and reading wells at 560 nm.Viability and proliferation of PBMC (T cells) was quantified by Alamar Blue reduction for the SAg and BT systems. For PBMC viability (referred to as PBMC Cytotoxicity within the assay endpoint names), cells were plated (75,000/well in a 96-well plate) and then chemical samples added for 1 h before addition of activators, SEB and TSST-1 (20 ng/mL final concentration each). Cells were incubated for 90 h. Then, Alamar Blue (20 uL/well) (Invitrogen, Cat DAL1100) was added for 6 h, and the plates were read with a fluorescence microplate reader at 546/580 nm (excitation/emission). For PBMC proliferation, cells were plated and activated as above but incubated for only 16 h prior to addition of Alamar Blue. Plates were read after 6 h.
`N#CN=C1SCCN1Cc1ccc(Cl)nc1`: the result was inactive.
Same read-out and setting: as for `CC(C)(C)C(=O)C(Oc1ccc(Cl)cc1)n1cncn1` (stereo not given), the entry is “inactive”.
The same measure, in the same setting: next, `CSC(=O)c1c(C(F)F)nc(C(F)(F)F)c(C(=O)SC)c1CC(C)C`: “inactive”; `N#Cc1c[nH]cc1-c1cccc2c1OC(F)(F)O2`: “inactive”; `CS(=O)(=O)c1cc(C(F)(F)F)ccc1C(=O)c1cnoc1C1CC1`: “inactive”.
Still for that read-out and setting: as for `CCCC(=NOCC)C1=C(O)CC(CC(C)SCC)CC1=O` (stereo not given), the entry is “inactive”; as for `CCCCC(C#N)(Cn1cncn1)c1ccc(Cl)cc1` (stereo not given), “inactive”.
Regarding `CC(C)=CC1C(C(=O)OCc2coc(Cc3ccccc3)c2)C1(C)C` (stereo not given), the result was inactive.
On the same count and under the same terms, next, `CNC(=O)N(C)c1nnc(C(C)(C)C)s1`: “inactive”.
The same measure, in the same setting: as for `Nc1c(Cl)c(Cl)nc(C(=O)O)c1Cl`, the entry is “inactive”; as for `Cc1nc(N(C)C)nc(OC(=O)N(C)C)c1C`, “inactive”; as for `O=C(Nc1ccccc1-c1ccc(Cl)cc1)c1cccnc1Cl`, “inactive”.
Still for that read-out and setting: next, `CCOP(=S)(OCC)Oc1nc(Cl)n(C(C)C)n1`: “inactive”; `CC1(C)CCC(=Cc2ccc(Cl)cc2)C1(O)Cn1cncn1` (stereo not given): “inactive”; `CCOP(=O)(OCC)Oc1nc(Cl)c(Cl)cc1Cl`: “inactive”.
In the case of `COc1cc(Cl)c(OC)cc1Cl`, the result was inactive.
Still for that read-out and setting: as for `C=C(C)CN(CC)c1c([N+](=O)[O-])cc(C(F)(F)F)cc1[N+](=O)[O-]`, the entry is “inactive”; as for `CC1(C)C(C(=O)OC(C#N)c2cccc(Oc3ccccc3)c2)C1(C)C` (stereo not given), “inactive”; as for `COCc1cnc(C2=NC(C)(C(C)C)C(=O)N2)c(C(=O)O)c1` (stereo not given), “inactive”.
The same measure, in the same setting: as for `CCC(C)n1c(=O)[nH]c(C)c(Br)c1=O` (stereo not given), the entry is “inactive”; as for `CCOc1nc(C(Cl)(Cl)Cl)ns1`, “inactive”.
For `Cc1c(COC(=O)[C@@H]2[C@H](/C=C(\Cl)C(F)(F)F)C2(C)C)cccc1-c1ccccc1`, the result was inactive.
Take `CN/C(=N\[N+](=O)[O-])NCc1cnc(Cl)s1`: the result was inactive.
On the same count and under the same terms, as for `COC(=O)c1c(C(F)F)nc(C(F)(F)F)c(C2=NCCS2)c1CC(C)C`, the entry is “inactive”.
For `C=CCOC(=O)C(C)(C)OC(=O)c1cc(-n2c(=O)cc(C(F)(F)F)n(C)c2=O)ccc1Cl`, the outcome was inactive.
Same read-out and setting: as for `Cn1c(-c2ccccc2)cc(-c2ccccc2)[n+]1C`, the entry is “inactive”; as for `Clc1cccc(C(Cl)(Cl)Cl)n1`, “inactive”.
Consider `Cc1ccc(N=CN(C)C=Nc2ccc(C)cc2C)c(C)c1`, for which the AC50 is 36.1 µM (active).
Consider `CC(C)C1(C)N=C(c2ncccc2C(=O)O)NC1=O` (stereo not given), for which the result was inactive.
The same measure, in the same setting: next, `COP(=O)(OC)O/C(C)=C/C(=O)N(C)C`: “inactive”; `CN=C=S`: “inactive”; `COc1ccc(-c2ccccc2)cc1NNC(=O)OC(C)C`: “inactive”.
The same measure, in the same setting: next, `COP(=S)(OC)SCn1nnc2ccccc2c1=O`: “inactive”; `COP(=S)(OC)Oc1ccc([N+](=O)[O-])c(C)c1`: “inactive”; `CCOc1nc(F)cc2nc(S(=O)(=O)Nc3c(Cl)cccc3Cl)nn12`: “inactive”.
With `CO/N=C(/C1=NOCCO1)c1ccccc1Oc1ncnc(Oc2ccccc2Cl)c1F`, the result was inactive.
Same read-out and setting: as for `CCNC(=O)NC(=O)C(C#N)=NOC`, the entry is “inactive”; as for `COC(=O)NS(=O)(=O)c1ccc(N)cc1`, “inactive”; as for `COCC(C)N(C(=O)CCl)c1c(C)csc1C` (stereo not given), “inactive”.
Still for that read-out and setting: next, `CC(C)N1C(=O)N(c2ccccc2)CSC1=NC(C)(C)C`: “inactive”.

By AC50 is commonly meant the concentration at which the activity in the assay is half-maximal.
